An excerpt weighted towards active compounds, which were near 4.6% of everything screened.
HSF1 inhib – HSF1 inhibition. NIH3T3-HGL HSE-luciferase, MG132-induced, luminescence 8 h; active compounds read low. activity change, negative = inhibition, % at 7.5 µM (by protocol). hit rate 0.77% among 300,000;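 active means more than half of replicate wells show activity change below -50%, luminescence cut by over half; inconclusive means some wells, but at most half, below -50%; inactive means no replicate well below -50%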;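 further: luciferase reports HSF-1 transcriptional activity via heat shock element; 0% = median of DMSO wells and -100% = zero luminescence signal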
GAA850 FXN act – frataxin GAA850 promoter activation; hit rate 0.56% among 360,000; HEK293 lucGAA850 FXN promoter luciferase reporter, 24 h; percent of 10 µM SAHA response; activation, % at 6 µM;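 active means activation above the average of all compounds screened plus 3 SD, cutoff fixed separately per campaign, cut at about 7.5% in these data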;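 further: 0% = DMSO wells and 100% = 10 µM SAHA wells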
HSF-1 act – increases HSF-1 driven luciferase reporter signal. NIH3T3-HGL HSF-1 luciferase reporter, MG132, 8 h; 100% = twice DMSO control signal. activation, % at 9 µM. hit rate 1.7% among 300,000. AID 504408;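 active means mean replicate activation of at least 50% with a set share of replicates each reaching 50%; inconclusive means only one of those two conditions met; inactive means mean below 50% and too few replicates reaching it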;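 further: 0% = median of the neutral control wells and 100% = twice that signal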
AHR activator – human AHR activation; P35869; AHR-responsive luciferase reporter cells, luminescence; activation, % at 5 µM; hit rate 2.5% among 320,000; in the data active means activation above about 47%;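 further: 0% = vehicle wells and 100% = reference agonist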
Numbers without * were called inactive; ? = inconclusive; / = not tested or not shown.

SMILES	HSF1 inhib	GAA850 FXN act	HSF-1 act	AHR activator
c1ccc(OCCCCn2cnc3ccccc32)cc1	7.8	-1.2	9.9	-6.0
S=C(NCc1cccs1)Nc1cccc2ccccc12	31.9	2.0	56.4*	11.1
CC(=O)N1c2ccc3ccccc3c2C2C=CCC2C1c1ccc(Br)cc1 (configuration not stated)	/	/	/	85.0*
Cc1cc(NC(=S)N(Cc2ccc(Cl)cc2)Cc2ccc(C(=O)O)cc2)ccc1Cl	49.3	0.4	80.1*	-1.6
Cc1cc(C)c(S(=O)(=O)N2CCC(C(=O)NCc3ccco3)CC2)c(C)c1	8.1	-1.0	53.6*	-2.1
COc1ccc(/C(C)=N/Nc2cccc(C(=O)O)c2)cc1OC	-5.1	4.5	19.5	0.6
O=C(O)c1cc(Cl)nc2ccccc12	-18.0	0.4	-26.6	0.9
O=C(/C=C/Nc1ccccc1Br)c1ccccn1	-60.6*	-14.9	-66.2	8.7
COc1cc(NC(=O)c2cc3ccccc3o2)c(OC)cc1Cl	-5.8	4.4	-8.0	61.5*
O=C(CNC(=O)c1ccc([N+](=O)[O-])cc1)c1ccccc1	-4.9	2.8	-7.7	-4.9
COc1c(C)cc(Br)cc1C(=O)Nc1cccc(NC(=O)c2ccco2)c1	12.4	-4.0	2.9	-3.2
COc1cc(C#Cc2c(-c3cncn3C)n(C)c3ccc(-c4ccc(OC)c(OC)c4)cc23)cc(OC)c1	/	4.2	/	68.5*
CCCC(=O)Nc1ccc(N2CCN(C(=O)c3cc4ccccc4o3)CC2)cc1	3.6	-1.0	15.2	-1.5
COc1cc2c(cc1OC)CN(C(=O)CN1C(=O)NC3(CCC(C)CC3)C1=O)CC2 (configuration not stated)	/	0.9	/	30.5
O=C(CCc1nc(-c2cccs2)no1)Nc1cnc2ccccc2c1	0.4	3.6	3.1	11.1
O=C(Nc1ccccc1)c1ccc(NCCc2ccccc2)c([N+](=O)[O-])c1	-21.3	1.6	-19.0	49.8*
COc1ccc(-c2cc(C(=O)NC3=NCCS3)c3ccccc3n2)cc1OC	-8.9	-1.6	3.6	66.8*
CCOc1ccccc1NC(=O)Nc1ccccn1	-15.8	2.3	4.0	54.4*
CCOCCCN(C)C1CCN(C(=O)c2oc3ccccc3c2NC(=O)Cc2ccc([N+](=O)[O-])cc2)CC1	1.8	-0.6	7.0	0.1
COc1cc(-c2nc3ccccn3c2NCc2ccccc2)ccc1SC1CCCCC1	7.5	0.5	16.9	68.9*
CCCn1cnc2cc(NCc3cccc(OC)c3)ccc21	27.8	4.7	51.0*	10.4
C=CCn1cccc(C(=O)Nc2ccc(C)cc2)c1=O	19.3	2.2	56.2*	55.2*
CC1CCN(c2ccc3c(c2)S(=O)(=O)c2cccc(C(=O)NCc4cccc(F)c4)c2C3=O)CC1	/	-1.0	/	3.6
Cc1c(NC(=O)/C(=C\c2ccccc2)NC(=O)c2ccccc2)c(=O)n(-c2ccccc2)n1C	-4.2	1.2	0.2	1.7
CCN(CC)CCCN(Cc1cc2cc3c(cc2[nH]c1=O)OCO3)C(=S)Nc1ccccc1	-0.9	-1.7	-15.2	48.7*
SMILES	HSF1 inhib	GAA850 FXN act	HSF-1 act	AHR activator
COc1cc(OC)cc(-c2nc(-c3ccccc3OC)no2)c1	6.9	0.8	15.0	18.4
CCn1c2ccccc2c2cc(NC(=O)c3coc(=O)c(Br)c3)ccc21	-3.3	-0.4	-2.0	41.0
Cc1ccc(Cn2ncc3c(N4CCN(c5ccc(C)cc5)CC4)ncnc32)cc1	28.4	0.6	38.0	5.4
O=C(COC(=O)/C=C/c1cccc(C(F)(F)F)c1)NC1CCCCCC1	/	1.3	/	0.2
C[C@H]1CCC(=O)N([C@H](CC#N)Cc2ccccc2)CC1	-0.9	-0.3	-3.0	-0.2
CCC(=O)Nc1c(C(=O)Nc2cccc(OC)c2)oc2ccccc12	12.6	6.8	-20.3	63.1*
COc1cc(OC)cc(C(=O)N=c2sc3ccccc3n2C)c1	21.6	2.8	29.9	26.1
Cc1nc(C(=O)NNC(=O)c2cccc(Cl)c2)c(C(F)(F)F)o1	-71.4*	1.7	-76.9	0.0
CN(C)c1nc2ccccc2c(N)c1-c1ccccc1	/	0.3	/	55.1*
Cc1nn(CCOc2ccccc2)c(=O)n1-c1c(F)cccc1F	13.5	4.0	47.4	10.9
COC(=O)c1cc(S(=O)(=O)NCCc2ccccc2)c[nH]1	-81.3*	-0.6	-84.4	3.7
CC1=Nc2cc(C(=O)O)ccc2Sc2c(C)ccc(C)c21	110.1	0.2	101.0*	1.3
CCNc1nc(NCC)n2c(SCC(=O)Nc3ccc(CC)cc3)nnc2n1	-2.6	1.2	-6.2	49.8*
Cc1ccc2[nH]c(CN3CCN(C)C(CCO)C3)c(C)c2c1 (configuration not stated)	-0.1	-1.4	6.3	4.5
CC(C)(C)c1nnc(NC(=O)CCC2CCCCC2)s1	/	0.5	/	/
COc1ccc(-c2nc(SCC(=O)NCc3ccco3)c(-c3ccccc3)[nH]2)cc1OC	2.6	-5.0	-0.6	28.5
NC(=O)CN(C/C=C/c1ccccc1)C/C=C/c1ccccc1	-4.2	0.6	1.7	55.1*
Nc1ccc(Nc2nc3ccccc3[nH]2)cc1	-1.9	0.1	1.6	10.0
O=C(CSc1nnc2c3ccccc3c3ccccc3c2n1)Nc1ccccc1F	16.1	0.9	15.1	68.4*
O=C(CSc1nccn1-c1ccccc1)c1ccc(Cl)cc1	18.3	-1.8	35.5	2.4
O=C(COc1ccc(Cl)cc1Cl)NC(=O)NC1CCCC1	/	5.3	/	/
O=C(CCl)N1CCN(CC(=O)N2CCCC2)CC1	3.9	-1.0	-1.5	0.6
COc1cc2[nH]c(C(=O)N(C)Cc3ccccc3)cc2c(OC)c1OC	1.2	-1.4	-7.1	6.5
CSc1ccc(/C=N\Nc2nncn2N)cc1	37.3	1.0	94.9*	10.7
CCOc1ccccc1NC(=O)Cn1[nH]c(=O)c2ccccc2c1=O	6.0	-2.6	-9.0	64.4*
SMILES	HSF1 inhib	GAA850 FXN act	HSF-1 act	AHR activator
Cn1c(/C(C#N)=C(\O)c2ccc(Br)s2)nc2ccccc21	-1.3	3.8	23.6	51.5*
CCOC(=O)Cc1csc(NC(=O)NC2(C(F)(F)F)Oc3cc(Cl)c(Cl)cc3O2)n1	-56.9*	6.9	-66.5	1.7
COc1ccc(CCNC(=O)C/C(C)=N/NC(=O)Cc2cccc3ccccc23)cc1OC	-5.1	1.1	-1.5	9.7
CCNC(=S)N(Cc1cccs1)Cc1cc2cc(OCC)ccc2[nH]c1=O	12.0	2.7	13.8	27.5
Cc1ccc(N=c2sc(C)c(C)n2C)cc1	3.8	4.8	0.6	77.0*
Cc1cc(C)cc(Nc2cc(C)nc3nc(C)nn23)c1	3.2	-0.4	5.9	51.1*
O=C(CNC(=S)N(CCCN1CCOCC1)Cc1cccs1)NCc1ccc(Cl)cc1	-0.4	-0.3	7.9	1.9
Cc1ccc(C(=O)Nc2cccc(C(=O)N/N=C/c3ccc(O)cc3)c2)cc1	-31.3	3.5	-29.9	56.0*
Cc1ccc(C(=O)O/N=C(\N)c2ccccn2)c(Cl)c1	-84.0*	-11.9	-86.7	-2.2
Cc1csc(NC(=O)CSc2ncnc3ccccc23)n1	17.5	-1.9	19.1	4.5
